# Reference: the supplement of paper PMC11732987, “Enantioselective OTUD7B fragment discovery through chemoproteomics screening and high-throughput optimisation” (Communications Chemistry, 2025)
# Unmarked numbers belong to inactive results.
# How the values were obtained:
# Experiment in all cases: log2 ratio of Biotin-Ahx-Ub-VS probe labelling (compound/DMSO); higher = less target engagement, active = hit call of the paper (q ≤ 0.05, log2 ratio ≤ -1)
# Conditions in all cases: treatment time: 3 h
# [1] = compound: CCC1N(CCc2sccc12)C(=O)CCl
# How it was run: (§1)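 Compound at 50 or 200 µM, or DMSO, was applied for 3 h in triplicate to HEK293T lysate (495 µg per sample, Tris/CHAPS/IGEPAL buffer with protease inhibitors), after which Biotin-Ahx-Ub-VS was added at 0.5 µM final for 1 h. The labelled DUBs were pulled down with NeutrAvidin, digested with LysC and trypsin, and run by diaPASEF LC-MS/MS. Ratios are averaged base-two logs of compound over DMSO from median-normalised label-free quantities by unpaired t-test, counting only proteins with at least 2 unique peptides.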
# [2] = compound: CN1c2ccccc2C(CS1(=O)=O)NC(=O)CCl
# How it was run: as §1
# [3] = compound: Cl.ClCC(=O)N1CCc2ncncc2C1
# How it was run: as §1
# [4] = compound: Cl.Cn1ncc2C(CCCc12)NC(=O)CCl
# How it was run: as §1
# [5] = compound: ClCC(=O)NC1CCOc2ccccc12
# How it was run: as §1
# [6] = compound: ClCC(=O)NC1CCCc2ccccc12
# How it was run: (§2)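 Each value is an average ratio of compound to vehicle, calculated by unpaired t-test. Lysate from HEK293T cells (495 µg per sample) was incubated in triplicate with compound over a concentration range or vehicle for 3 h and then with Biotin-Ahx-Ub-VS (0.5 µM final) for 1 h. Probe-labelled deubiquitinases were captured on NeutrAvidin, digested and run by diaPASEF LC-MS/MS, with Spectronaut label-free quantities normalised to the global median. Ratios are log2, and only proteins with at least two unique peptides were used.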
# [7] = compound: ClCC(=O)N[C@@H]1CCCc2ccccc12
# How it was run: as §2
# [8] = compound: ClCC(=O)N[C@H]1CCCc2ccccc12
# How it was run: as §2
# [9] = compound: CCC1N(CCc2cc(OC)c(Cl)cc12)C(=O)CCl
# How it was run: as §1
# [10] = compound: CCCC1N(CCc2cc(OC)c(OC)cc12)C(=O)CCl
# How it was run: as §1
# [11] = compound: CN(Cc1cccc(Br)c1)C(=O)CCl
# How it was run: as §1
# [12] = compound: CN(Cc1cccc(OCc2ccccc2C)c1)C(=O)CCl
# How it was run: as §1
# [13] = compound: CN(Cc1ccccc1)C(=O)CCl
# How it was run: as §1
# [14] = compound: COc1ccc(CN(C)C(=O)CCl)cc1
# How it was run: as §1
# [15] = compound: COc1cccc(CN(CCCc2ccccc2)C(=O)CCl)c1
# How it was run: as §1
# [16] = compound: ClCC(=O)N1CCc2cc(Cl)c(Cl)cc2C1
# How it was run: as §1
# [17] = compound: ClCC(=O)N1CCc2nc(ncc2C1)-c1ccccc1
# How it was run: as §1
# [18] = compound: ClCC(=O)N1CCc2nocc2C1
# How it was run: as §1
# [19] = compound: ClCC(=O)N1CCc2scc(Br)c2C1
# How it was run: as §1
# [20] = compound: ClCC(=O)NC(C1CCCC1)c1cccs1
# How it was run: as §1
# Chain of UniProt Q92560 (Q92560 whole entry): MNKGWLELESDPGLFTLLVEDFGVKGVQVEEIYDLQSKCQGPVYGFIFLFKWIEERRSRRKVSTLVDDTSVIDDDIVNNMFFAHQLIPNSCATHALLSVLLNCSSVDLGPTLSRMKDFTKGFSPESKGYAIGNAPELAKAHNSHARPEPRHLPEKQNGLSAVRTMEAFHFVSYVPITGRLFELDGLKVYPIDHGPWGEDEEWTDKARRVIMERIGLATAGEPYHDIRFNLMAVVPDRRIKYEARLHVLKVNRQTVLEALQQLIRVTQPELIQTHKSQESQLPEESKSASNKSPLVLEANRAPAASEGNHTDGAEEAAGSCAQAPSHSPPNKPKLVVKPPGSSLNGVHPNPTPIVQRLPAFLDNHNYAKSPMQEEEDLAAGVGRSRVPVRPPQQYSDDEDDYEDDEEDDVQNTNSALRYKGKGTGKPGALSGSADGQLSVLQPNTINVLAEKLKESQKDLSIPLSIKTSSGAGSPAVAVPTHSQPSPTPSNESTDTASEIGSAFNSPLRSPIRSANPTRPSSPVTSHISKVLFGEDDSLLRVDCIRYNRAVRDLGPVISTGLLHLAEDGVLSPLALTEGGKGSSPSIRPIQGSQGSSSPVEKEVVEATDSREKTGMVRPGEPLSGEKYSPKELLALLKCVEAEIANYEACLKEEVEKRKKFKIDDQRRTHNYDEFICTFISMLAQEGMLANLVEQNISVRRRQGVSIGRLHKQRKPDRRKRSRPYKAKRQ
# Chain of UniProt Q9Y2K6 (Q9Y2K6 whole entry): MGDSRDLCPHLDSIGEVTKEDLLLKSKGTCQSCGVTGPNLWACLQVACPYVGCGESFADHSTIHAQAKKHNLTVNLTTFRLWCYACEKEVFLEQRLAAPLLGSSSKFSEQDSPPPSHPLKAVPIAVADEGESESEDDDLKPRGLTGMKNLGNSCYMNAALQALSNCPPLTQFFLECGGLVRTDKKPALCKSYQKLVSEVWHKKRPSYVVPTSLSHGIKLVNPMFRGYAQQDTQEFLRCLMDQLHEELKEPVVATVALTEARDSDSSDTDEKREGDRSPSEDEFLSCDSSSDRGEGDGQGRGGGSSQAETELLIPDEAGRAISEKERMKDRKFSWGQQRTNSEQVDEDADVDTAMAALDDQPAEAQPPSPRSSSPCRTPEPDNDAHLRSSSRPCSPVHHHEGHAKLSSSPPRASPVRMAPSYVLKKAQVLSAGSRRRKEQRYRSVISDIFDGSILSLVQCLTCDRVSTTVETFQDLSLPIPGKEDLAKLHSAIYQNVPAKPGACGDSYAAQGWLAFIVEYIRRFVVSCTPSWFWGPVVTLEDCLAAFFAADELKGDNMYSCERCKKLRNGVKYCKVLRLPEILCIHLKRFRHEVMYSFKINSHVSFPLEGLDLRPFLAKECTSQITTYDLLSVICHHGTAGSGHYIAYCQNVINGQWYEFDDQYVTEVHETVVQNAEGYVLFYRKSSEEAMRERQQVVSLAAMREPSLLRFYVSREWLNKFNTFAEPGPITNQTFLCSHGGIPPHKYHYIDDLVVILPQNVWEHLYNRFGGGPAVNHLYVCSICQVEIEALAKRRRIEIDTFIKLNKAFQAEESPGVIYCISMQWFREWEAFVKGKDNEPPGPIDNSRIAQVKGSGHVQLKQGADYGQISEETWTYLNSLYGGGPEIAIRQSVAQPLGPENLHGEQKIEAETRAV
target,measurement,setting,value
BAP1 (UniProt Q92560),log2 ratio of Biotin-Ahx-Ub-VS probe labelling,[1]; compound concentration: 50uM,-0.142
same,log2 ratio of Biotin-Ahx-Ub-VS probe labelling,[1]; compound concentration: 200uM,-0.347
same,log2 ratio of Biotin-Ahx-Ub-VS probe labelling,[2]; compound concentration: 50uM,-0.805
same,log2 ratio of Biotin-Ahx-Ub-VS probe labelling,[2]; compound concentration: 200uM,-2.09 (active)
same,log2 ratio of Biotin-Ahx-Ub-VS probe labelling,[3]; compound concentration: 50uM,-0.468
same,log2 ratio of Biotin-Ahx-Ub-VS probe labelling,[3]; compound concentration: 200uM,-1.04 (active)
same,log2 ratio of Biotin-Ahx-Ub-VS probe labelling,[4]; compound concentration: 50uM,-0.38
same,log2 ratio of Biotin-Ahx-Ub-VS probe labelling,[4]; compound concentration: 200uM,-1.03 (active)
same,log2 ratio of Biotin-Ahx-Ub-VS probe labelling,[5]; compound concentration: 50uM,-0.598
same,log2 ratio of Biotin-Ahx-Ub-VS probe labelling,[5]; compound concentration: 200uM,-2.15 (active)
same,log2 ratio of Biotin-Ahx-Ub-VS probe labelling,[6]; compound concentration: 0.78uM,-0.121
same,log2 ratio of Biotin-Ahx-Ub-VS probe labelling,[6]; compound concentration: 1.56uM,0.0581
same,log2 ratio of Biotin-Ahx-Ub-VS probe labelling,[6]; compound concentration: 3.13uM,-0.0976
same,log2 ratio of Biotin-Ahx-Ub-VS probe labelling,[6]; compound concentration: 6.25uM,-0.0118
same,log2 ratio of Biotin-Ahx-Ub-VS probe labelling,[6]; compound concentration: 12.5uM,-0.122
same,log2 ratio of Biotin-Ahx-Ub-VS probe labelling,[6]; compound concentration: 25uM,-0.306
same,log2 ratio of Biotin-Ahx-Ub-VS probe labelling,[6]; compound concentration: 50uM,-0.368
same,log2 ratio of Biotin-Ahx-Ub-VS probe labelling,[6]; compound concentration: 100uM,-0.762
same,log2 ratio of Biotin-Ahx-Ub-VS probe labelling,[6]; compound concentration: 200uM,-1.34 (active)
same,log2 ratio of Biotin-Ahx-Ub-VS probe labelling,[7]; compound concentration: 0.78uM,-0.169
same,log2 ratio of Biotin-Ahx-Ub-VS probe labelling,[7]; compound concentration: 1.56uM,-0.0659
same,log2 ratio of Biotin-Ahx-Ub-VS probe labelling,[7]; compound concentration: 3.13uM,-0.0706
same,log2 ratio of Biotin-Ahx-Ub-VS probe labelling,[7]; compound concentration: 6.25uM,-0.137
same,log2 ratio of Biotin-Ahx-Ub-VS probe labelling,[7]; compound concentration: 12.5uM,-0.178
same,log2 ratio of Biotin-Ahx-Ub-VS probe labelling,[7]; compound concentration: 25uM,-0.163
same,log2 ratio of Biotin-Ahx-Ub-VS probe labelling,[7]; compound concentration: 50uM,-0.418
same,log2 ratio of Biotin-Ahx-Ub-VS probe labelling,[7]; compound concentration: 100uM,-0.683
same,log2 ratio of Biotin-Ahx-Ub-VS probe labelling,[7]; compound concentration: 200uM,-1.54 (active)
same,log2 ratio of Biotin-Ahx-Ub-VS probe labelling,[8]; compound concentration: 0.78uM,-0.119
same,log2 ratio of Biotin-Ahx-Ub-VS probe labelling,[8]; compound concentration: 1.56uM,-0.0453
same,log2 ratio of Biotin-Ahx-Ub-VS probe labelling,[8]; compound concentration: 3.13uM,-0.0819
same,log2 ratio of Biotin-Ahx-Ub-VS probe labelling,[8]; compound concentration: 6.25uM,0.12
same,log2 ratio of Biotin-Ahx-Ub-VS probe labelling,[8]; compound concentration: 12.5uM,-0.18
same,log2 ratio of Biotin-Ahx-Ub-VS probe labelling,[8]; compound concentration: 25uM,-0.239
same,log2 ratio of Biotin-Ahx-Ub-VS probe labelling,[8]; compound concentration: 50uM,-0.305
same,log2 ratio of Biotin-Ahx-Ub-VS probe labelling,[8]; compound concentration: 100uM,-0.756
same,log2 ratio of Biotin-Ahx-Ub-VS probe labelling,[8]; compound concentration: 200uM,-1.39 (active)
same,log2 ratio of Biotin-Ahx-Ub-VS probe labelling,[9]; compound concentration: 50uM,-0.0732
same,log2 ratio of Biotin-Ahx-Ub-VS probe labelling,[9]; compound concentration: 200uM,-0.717
same,log2 ratio of Biotin-Ahx-Ub-VS probe labelling,[10]; compound concentration: 50uM,-0.385
same,log2 ratio of Biotin-Ahx-Ub-VS probe labelling,[10]; compound concentration: 200uM,-0.766
same,log2 ratio of Biotin-Ahx-Ub-VS probe labelling,[11]; compound concentration: 50uM,-0.773
same,log2 ratio of Biotin-Ahx-Ub-VS probe labelling,[11]; compound concentration: 200uM,-2.12 (active)
same,log2 ratio of Biotin-Ahx-Ub-VS probe labelling,[12]; compound concentration: 50uM,-1.42 (active)
same,log2 ratio of Biotin-Ahx-Ub-VS probe labelling,[12]; compound concentration: 200uM,-3.08 (active)
same,log2 ratio of Biotin-Ahx-Ub-VS probe labelling,[13]; compound concentration: 50uM,-0.833
same,log2 ratio of Biotin-Ahx-Ub-VS probe labelling,[13]; compound concentration: 200uM,-2.17 (active)
same,log2 ratio of Biotin-Ahx-Ub-VS probe labelling,[14]; compound concentration: 50uM,-0.731
same,log2 ratio of Biotin-Ahx-Ub-VS probe labelling,[14]; compound concentration: 200uM,-1.9 (active)
same,log2 ratio of Biotin-Ahx-Ub-VS probe labelling,[15]; compound concentration: 50uM,-1.04 (active)
same,log2 ratio of Biotin-Ahx-Ub-VS probe labelling,[15]; compound concentration: 200uM,-3.18 (active)
same,log2 ratio of Biotin-Ahx-Ub-VS probe labelling,[16]; compound concentration: 50uM,-0.373
same,log2 ratio of Biotin-Ahx-Ub-VS probe labelling,[16]; compound concentration: 200uM,-1.76 (active)
same,log2 ratio of Biotin-Ahx-Ub-VS probe labelling,[17]; compound concentration: 50uM,-0.341
same,log2 ratio of Biotin-Ahx-Ub-VS probe labelling,[17]; compound concentration: 200uM,-1.91 (active)
same,log2 ratio of Biotin-Ahx-Ub-VS probe labelling,[18]; compound concentration: 50uM,-0.448
same,log2 ratio of Biotin-Ahx-Ub-VS probe labelling,[18]; compound concentration: 200uM,-1.16 (active)
same,log2 ratio of Biotin-Ahx-Ub-VS probe labelling,[19]; compound concentration: 50uM,-0.426
same,log2 ratio of Biotin-Ahx-Ub-VS probe labelling,[19]; compound concentration: 200uM,-1.68 (active)
same,log2 ratio of Biotin-Ahx-Ub-VS probe labelling,[20]; compound concentration: 50uM,-0.924
same,log2 ratio of Biotin-Ahx-Ub-VS probe labelling,[20]; compound concentration: 200uM,-2.92 (active)
USP20 (UniProt Q9Y2K6),log2 ratio of Biotin-Ahx-Ub-VS probe labelling,[6]; compound concentration: 0.78uM,-0.154
same,log2 ratio of Biotin-Ahx-Ub-VS probe labelling,[6]; compound concentration: 1.56uM,-0.0255
same,log2 ratio of Biotin-Ahx-Ub-VS probe labelling,[6]; compound concentration: 3.13uM,-0.00841
same,log2 ratio of Biotin-Ahx-Ub-VS probe labelling,[6]; compound concentration: 6.25uM,-0.000882
same,log2 ratio of Biotin-Ahx-Ub-VS probe labelling,[6]; compound concentration: 12.5uM,-0.0255
same,log2 ratio of Biotin-Ahx-Ub-VS probe labelling,[6]; compound concentration: 25uM,0.0283
same,log2 ratio of Biotin-Ahx-Ub-VS probe labelling,[6]; compound concentration: 50uM,0.0248
same,log2 ratio of Biotin-Ahx-Ub-VS probe labelling,[6]; compound concentration: 100uM,-0.235
same,log2 ratio of Biotin-Ahx-Ub-VS probe labelling,[6]; compound concentration: 200uM,-0.41
same,log2 ratio of Biotin-Ahx-Ub-VS probe labelling,[7]; compound concentration: 0.78uM,-0.0803
same,log2 ratio of Biotin-Ahx-Ub-VS probe labelling,[7]; compound concentration: 1.56uM,0.0532
same,log2 ratio of Biotin-Ahx-Ub-VS probe labelling,[7]; compound concentration: 3.13uM,-0.0362
same,log2 ratio of Biotin-Ahx-Ub-VS probe labelling,[7]; compound concentration: 6.25uM,-0.00476
same,log2 ratio of Biotin-Ahx-Ub-VS probe labelling,[7]; compound concentration: 12.5uM,-0.141
same,log2 ratio of Biotin-Ahx-Ub-VS probe labelling,[7]; compound concentration: 25uM,-0.125
same,log2 ratio of Biotin-Ahx-Ub-VS probe labelling,[7]; compound concentration: 50uM,-0.102
same,log2 ratio of Biotin-Ahx-Ub-VS probe labelling,[7]; compound concentration: 100uM,-0.0854
same,log2 ratio of Biotin-Ahx-Ub-VS probe labelling,[7]; compound concentration: 200uM,-0.279
same,log2 ratio of Biotin-Ahx-Ub-VS probe labelling,[8]; compound concentration: 0.78uM,-0.0632
same,log2 ratio of Biotin-Ahx-Ub-VS probe labelling,[8]; compound concentration: 1.56uM,0.0904
same,log2 ratio of Biotin-Ahx-Ub-VS probe labelling,[8]; compound concentration: 3.13uM,-0.0898
same,log2 ratio of Biotin-Ahx-Ub-VS probe labelling,[8]; compound concentration: 6.25uM,0.0566
same,log2 ratio of Biotin-Ahx-Ub-VS probe labelling,[8]; compound concentration: 12.5uM,0.0631
same,log2 ratio of Biotin-Ahx-Ub-VS probe labelling,[8]; compound concentration: 25uM,-0.0313
same,log2 ratio of Biotin-Ahx-Ub-VS probe labelling,[8]; compound concentration: 50uM,0.0027
same,log2 ratio of Biotin-Ahx-Ub-VS probe labelling,[8]; compound concentration: 100uM,-0.13
same,log2 ratio of Biotin-Ahx-Ub-VS probe labelling,[8]; compound concentration: 200uM,-0.329
